Test results published in PubChem BioAssay AID2314 (National Center for Advancing Translational Sciences (NCATS), 2010).
The campaign covered roughly 300,000 compounds. About 37,000 (12%) were called active. No stated cut-off is given here; in the data, active means max response mostly above about 13% (no sharp cut-off); inactive means mostly below about 14%. This excerpt belongs to a sample that is enriched for actives.

Assay: Cycloheximide Counterscreen for Small Molecule Inhibitors of Shiga Toxin; further: read at 38.3 µM for the half of the compounds with a filed dose; 0% is about no effect
Conditions: cell reporter, cycloheximide protein synthesis inhibition counterscreen; stronger effect = higher value

Row | SMILES | max response
1 | COCn1c(C(O)c2ccccc2)cc2ccccc21 (centres undefined) | 5.67% (inactive)
2 | COc1ccc(NC(=O)N2CCCC(c3nc(-c4ccc(F)cc4)no3)C2)cc1 (centres undefined) | 27.8% (active)
3 | COc1ccc2c(c1OC)C(=O)N(c1ccc(O)cc1)C2 | 18.3% (active)
4 | CCOC(=O)C1=C(c2ccccc2)NC(=O)NC1c1cc(OCC)c(O)c([N+](=O)[O-])c1 (centres undefined) | -1.22% (inactive)
5 | Brc1ccc2nc(N3CCCC3)sc2c1 | 38.8% (active)
6 | COc1ccc2nc(/N=C(\N)NC(=O)Nc3ccccc3)nc(C)c2c1 | 21.4% (active)
7 | C[C@H](NC(=O)OC(C)(C)C)c1nnc(SCC(N)=O)o1 | 1.54% (inactive)
8 | COC(=O)c1ccc(C(=O)OC)c(NC(=S)N2CCCCC2)c1 | 1.84% (inactive)
9 | CC(=NCc1ccc2c(c1)OCO2)c1c(O)[nH]c(=O)[nH]c1=O | -1.94% (inactive)
10 | O=C(NCCOc1ccccc1F)Nc1ccc(Br)cc1 | 41.8% (active)
11 | NC(=O)c1oc2ccccc2c1NC(=O)CS(=O)(=O)c1ccccc1 | 14.9% (inactive)
12 | CCCCn1c(=O)c(CCC(=O)OCC(=O)Nc2ccc(C)c(Cl)c2)nc2ccccc21 | -1.67% (inactive)
13 | CC(=O)Nc1ccccc1C(=O)OCC(=O)c1cccc2ccccc12 | 7.37% (inactive)
14 | N#Cc1c(N2CCCCC2)nc(N)c2c(N)nc(SCC(=O)O)cc12 | -0.559% (inactive)
15 | Cc1ccc(CNC(=O)c2cccnc2Cl)cc1 | 6.44% (inactive)
16 | Cn1c(C(=O)N2CCCC(C(=O)NCc3ccccc3)C2)cc2sccc21 (centres undefined) | 3.91% (inactive)
17 | O=C1c2ccccc2C(=O)N1c1cccc2ccccc12 | -0.411% (inactive)
18 | Brc1ccc2c(c1)[C@H]1OCC[C@H]1[C@@H](c1cccs1)N2 | 8.72% (inactive)
19 | O=C(Nc1nc2c(F)cc(F)cc2s1)C1COc2ccccc2O1 (centres undefined) | 24.7% (active)
20 | NC(=O)c1ccc(NC(=O)COC(=O)c2ccc([N+](=O)[O-])cc2)cc1 | 0.779% (inactive)
21 | Cc1nn(Cc2ccc(Cl)cc2)c(Cl)c1/C=N/NC(=O)c1cccnc1 | -2.03% (inactive)
22 | CC(=O)Nc1cccc(-c2cnc3ccccc3n2)c1 | 34.8% (active)
23 | O=S(=O)(NCC1CC1)c1ccc(F)c(Cl)c1 | 0.9% (inactive)
24 | CC(Sc1nnnn1C1CCCCC1)C(=O)O (centres undefined) | 5.78% (inactive)
25 | CC(C)(c1ccccc1)c1ccc(OCCN2CCCC2)cc1 | 2.15% (inactive)
26 | CC1(C)C(C=C(Cl)Cl)C1C(=O)N(Cc1ccc(Cl)cc1)C1CCS(=O)(=O)C1 (centres undefined) | 3.61% (inactive)
27 | COc1ccc(/C=C/CN2CCCC(C(=O)c3cc(F)ccc3F)C2)cc1 (centres undefined) | 4.59% (inactive)
28 | COc1cccc(NC(=O)Cc2ccc(C)cc2)c1 | 27.5% (active)
29 | COc1ccc(C)cc1NC(=O)CSc1nc(SC)ns1 | 10.3% (inactive)
